Reference: PubChem BioAssay AID1987 (The Scripps Research Institute Molecular Screening Center, 2009)
Among all 320,000 compounds or so, about 560 (0.17%) were called active. This is one part of a sample in which actives are shown more often than they occur. Unmarked numbers belong to inactive results.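 The calls were made as follows: active = inhibition above the campaign's mean inhibition across all tested compounds plus 3 SD (cut at about 9.5% in these data); inactive = the rest.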

Each compound was assayed against Serine/threonine-protein phosphatase 5 (Homo sapiens) (UniProt P53041) (assay: inhibition of human PP5 catalytic activity – biochemical, fluorescence, primary screen (AID 1987;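 also: 0% = DMSO only and 100% = 100 µM cantharidin control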)). Details: purified PP5c, OMFP substrate fluorescence; at 6.7 µM; active compounds read high.
Serine/threonine-protein phosphatase 5 (Homo sapiens), sequence (P53041 whole entry, looked up): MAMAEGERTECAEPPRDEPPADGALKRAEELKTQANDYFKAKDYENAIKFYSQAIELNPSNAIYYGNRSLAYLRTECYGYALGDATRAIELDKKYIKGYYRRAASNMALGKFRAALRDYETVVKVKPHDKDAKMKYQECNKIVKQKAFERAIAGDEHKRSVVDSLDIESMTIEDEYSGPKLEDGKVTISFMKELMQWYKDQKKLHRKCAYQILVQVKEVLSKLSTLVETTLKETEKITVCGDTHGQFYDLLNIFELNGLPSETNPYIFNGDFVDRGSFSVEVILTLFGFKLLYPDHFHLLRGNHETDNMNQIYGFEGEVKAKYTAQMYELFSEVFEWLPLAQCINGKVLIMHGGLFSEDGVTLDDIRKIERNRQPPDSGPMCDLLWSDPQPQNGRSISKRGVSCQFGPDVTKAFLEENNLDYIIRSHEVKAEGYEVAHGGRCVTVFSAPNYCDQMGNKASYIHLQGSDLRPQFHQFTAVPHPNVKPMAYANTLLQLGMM

Compound	inhibition
CCOP(=O)(OCC)C(NC(=O)NC)C(N)=O (stereo not given)	-0.58%
O=C(O)c1ccccc1NC(=O)C1C2CCC(O2)C1C(=O)O (stereo not given)	41.3% (active)
C[N+]12CN3CN(CN(C3)C1)C2	-1.24%
Cc1cc(C)cc(NC(=S)NC2CC3CCCC(C2)N3Cc2cccs2)c1 (stereo not given)	4.69%
CC(c1ccccc1)(c1ccccc1)c1ccncc1	-0.19%
